Measurements as given in the supplement of paper PMC12669032.
Values joined by “and” are separate entries in the source; they are usually repeats but may differ in a detail not shown here. Identical values can stand only once.

Key:
Test in all cases: growth AUC relative to DMSO control (median of replicates) (fraction); higher = more growth (less inhibition), active = hit call of the paper
Details in all cases: 20 µM; 24 h;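 active = AUC reduced over 20% with Padj below 0.05 in at least 2 of 3 replicates; inactive = otherwise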
Akkermansia muciniphila = tested on: Akkermansia muciniphila
How it was run: (§1)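 Gut bacterial monocultures were grown anaerobically at 37 °C in mGAM, starting at OD600 0.05, with 20 µM compound (1% DMSO) in round-bottom 96-well plates under pierced gas-permeable seals. OD600 was read hourly for 24 h. Area under the growth curve (minimum OD set to 0) was normalised to the plate median of DMSO controls, or to row and column medians on the industrial chemical plate. The value is the median of three biological replicates grown on separate days.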

Bacteroides caccae = tested on: Bacteroides caccae
How it was run: as §1

Bacteroides clarus = tested on: Bacteroides clarus
How it was run: as §1

Bacteroides dorei = tested on: Bacteroides dorei
How it was run: as §1

Bacteroides stercoris = tested on: Bacteroides stercoris
How it was run: as §1

[1] = tested on: Bacteroides thetaiotaomicron
How it was run: as §1

Bacteroides uniformis = tested on: Bacteroides uniformis
How it was run: as §1

[2] = tested on: Bifidobacterium longum subsp. longum
How it was run: as §1

Clostridium difficile = tested on: Clostridium difficile
How it was run: as §1

Collinsella aerofaciens = tested on: Collinsella aerofaciens
How it was run: as §1

Measured: growth AUC

Nc1nc(N)nc(N)n1
active: Bacteroides stercoris 0.792
inactive: Akkermansia muciniphila 0.956 | Bacteroides caccae 1.02 | Bacteroides clarus 0.881 | Bacteroides dorei 1.03 | [1] 0.968 | Bacteroides uniformis 0.972 | [2] 1.15 | Clostridium difficile 0.989 | Collinsella aerofaciens 1.03

CCCCCCCCCc1ccc(O)cc1
inactive: Akkermansia muciniphila 1.02 | Bacteroides caccae 1.03 | Bacteroides dorei 1.01 | [1] 1.01 | [2] 0.929 | Clostridium difficile 1.03 | Collinsella aerofaciens 0.925
active: Bacteroides clarus 0.739 | Bacteroides stercoris 0.0469 | Bacteroides uniformis 0.289

CC(=NC#N)N(C)Cc1ccc(Cl)nc1
inactive: Akkermansia muciniphila 0.993 and 0.945 | Bacteroides caccae 0.979 and 0.959 | Bacteroides clarus 1.02 and 0.96 | Bacteroides dorei 0.993 and 1.01 | Bacteroides stercoris 1.08 and 0.985 | [1] 0.987 and 0.95 | Bacteroides uniformis 1 and 0.993 | [2] 1.03 and 0.979 | Clostridium difficile 0.986 and 1 | Collinsella aerofaciens 1.02

COC(=O)[C@@H](C)N(C(=O)Cc1ccccc1)c1c(C)cccc1C
inactive: Akkermansia muciniphila 0.957 | Bacteroides caccae 0.968 | Bacteroides clarus 0.98 | Bacteroides dorei 0.964 | Bacteroides stercoris 0.954 | [1] 0.93 | Bacteroides uniformis 0.897 | [2] 1.01 | Clostridium difficile 0.998 | Collinsella aerofaciens 1.03

CCCCC(O)(Cn1cncn1)c1ccc(Cl)cc1Cl (stereo not given)
inactive: Akkermansia muciniphila 0.965 | Bacteroides caccae 0.944 | Bacteroides clarus 0.96 | Bacteroides dorei 0.97 | Bacteroides stercoris 1.22 | [1] 0.92 | Bacteroides uniformis 0.971 | [2] 1.02 | Clostridium difficile 0.92 | Collinsella aerofaciens 1

CCOP(=O)(OCC)OCC
inactive: Akkermansia muciniphila 1.06 | Bacteroides caccae 0.991 | Bacteroides clarus 1.03 | Bacteroides dorei 0.972 | Bacteroides stercoris 1.03 | [1] 1.02 | Bacteroides uniformis 1.03 | [2] 0.971 | Clostridium difficile 0.989 | Collinsella aerofaciens 0.967

Oc1c(Cl)c(Cl)cc(Cl)c1Cl
active: Bacteroides clarus 0.726 | Bacteroides uniformis 0.636
inactive: Akkermansia muciniphila 0.834 | Bacteroides caccae 0.81 | Bacteroides dorei 0.758 | Bacteroides stercoris 0.684 | [1] 0.794 | [2] 0.974 | Clostridium difficile 0.941 | Collinsella aerofaciens 0.941

N#Cc1c[nH]cc1-c1cccc2c1OC(F)(F)O2
inactive: Akkermansia muciniphila 0.837 | Bacteroides caccae 0.959 | Bacteroides clarus 0.918 | Bacteroides dorei 0.953 | Bacteroides stercoris 0.85 | [1] 0.953 | Bacteroides uniformis 0.999 | [2] 0.91 | Clostridium difficile 0.978 | Collinsella aerofaciens 0.992

O=C(NC(=O)c1c(F)cccc1F)Nc1ccc(OC(F)(F)C(F)OC(F)(F)F)c(Cl)c1 (stereo not given)
inactive: Akkermansia muciniphila 0.979 | Bacteroides caccae 0.991 | Bacteroides clarus 1.01 | Bacteroides dorei 1.03 | Bacteroides stercoris 0.982 | [1] 0.974 | Bacteroides uniformis 0.997 | [2] 1 | Clostridium difficile 0.985 | Collinsella aerofaciens 0.971

COP(=O)(OC)Oc1ccc(S(C)=O)c(C)c1 (stereo not given)
inactive: Akkermansia muciniphila 0.935 | Bacteroides caccae 0.986 | Bacteroides clarus 0.95 | Bacteroides dorei 1 | Bacteroides stercoris 1.02 | [1] 0.972 | Bacteroides uniformis 0.994 | [2] 1 | Clostridium difficile 1.01 | Collinsella aerofaciens 0.996

O=C(O)C1(O)c2ccccc2-c2ccc(Cl)cc21 (stereo not given)
inactive: Akkermansia muciniphila 0.865 | Bacteroides caccae 0.979 | Bacteroides clarus 0.935 | Bacteroides dorei 1.08 | Bacteroides stercoris 1.04 | [1] 0.958 | Bacteroides uniformis 0.984 | [2] 0.936 | Clostridium difficile 0.993 | Collinsella aerofaciens 1.03

CCC(C)Nc1c([N+](=O)[O-])cc(C(C)(C)C)cc1[N+](=O)[O-] (stereo not given)
inactive: Akkermansia muciniphila 0.988 | Bacteroides caccae 0.953 | Bacteroides clarus 0.939 | Bacteroides dorei 0.98 | Bacteroides stercoris 1.11 | [1] 0.931 | Bacteroides uniformis 0.945 | [2] 0.81 | Clostridium difficile 0.938 | Collinsella aerofaciens 0.959

CC(C)OP(=O)(OC(C)C)SCc1ccccc1
inactive: Akkermansia muciniphila 1.12 | Bacteroides caccae 0.976 | Bacteroides clarus 0.99 | Bacteroides dorei 0.981 | Bacteroides stercoris 0.997 | [1] 0.964 | Bacteroides uniformis 0.968 | [2] 0.902 | Clostridium difficile 0.968 | Collinsella aerofaciens 1

Clc1ccc(C(c2ccc(Cl)cc2)C(Cl)(Cl)Cl)cc1
inactive: Akkermansia muciniphila 1.1 | Bacteroides caccae 0.934 | Bacteroides dorei 0.955 | [1] 0.866 | [2] 0.886 | Clostridium difficile 0.943 | Collinsella aerofaciens 0.869
active: Bacteroides clarus 0.763 | Bacteroides stercoris 0.127 | Bacteroides uniformis 0.798

S=C1NCCN1
inactive: Akkermansia muciniphila 1.05 | Bacteroides caccae 0.998 | Bacteroides clarus 0.998 | Bacteroides dorei 1.06 | Bacteroides stercoris 1.13 | [1] 1.01 | Bacteroides uniformis 1.03 | [2] 0.947 | Clostridium difficile 1.05 | Collinsella aerofaciens 1.02

c1ccc(-c2ccccc2)cc1
inactive: Akkermansia muciniphila 1.09 | Bacteroides caccae 0.985 | Bacteroides clarus 1.03 | Bacteroides dorei 0.967 | Bacteroides stercoris 1.22 | [1] 0.969 | Bacteroides uniformis 1.01 | [2] 1.03 | Clostridium difficile 0.948 | Collinsella aerofaciens 0.963

CP(=O)(O)CC(=O)O
inactive: Akkermansia muciniphila 1.01 | Bacteroides caccae 0.959 | Bacteroides clarus 0.96 | Bacteroides dorei 1.02 | Bacteroides stercoris 0.929 | [1] 0.992 | Bacteroides uniformis 0.997 | [2] 1.04 | Clostridium difficile 1.1 | Collinsella aerofaciens 1.04

CCCCCCCCCCCCC1=C(OC(C)=O)C(=O)c2ccccc2C1=O
active: Collinsella aerofaciens 0.0278
inactive: Akkermansia muciniphila 1.04 | Bacteroides caccae 0.926 | Bacteroides clarus 0.934 | Bacteroides dorei 0.969 | Bacteroides stercoris 0.988 | [1] 0.996 | Bacteroides uniformis 0.987 | [2] 0.827 | Clostridium difficile 0.926

CCOP(=S)(OCC)SCS(=O)CC (stereo not given)
inactive: Akkermansia muciniphila 1.03 | Bacteroides caccae 0.99 | Bacteroides clarus 0.994 | Bacteroides dorei 1.01 | Bacteroides stercoris 1.05 | [1] 1.02 | Bacteroides uniformis 0.994 | [2] 1.03 | Clostridium difficile 0.972 | Collinsella aerofaciens 1.01

Nc1c(Cl)c(Cl)c(Cl)c(Cl)c1Cl
inactive: Akkermansia muciniphila 0.856 | Bacteroides caccae 0.897 | Bacteroides clarus 0.935 | Bacteroides dorei 0.956 | Bacteroides stercoris 0.945 | [1] 0.968 | Bacteroides uniformis 0.981 | [2] 0.949 | Clostridium difficile 0.988 | Collinsella aerofaciens 1

CC(C)(C)c1ccc(CSc2cnn(C(C)(C)C)c(=O)c2Cl)cc1
inactive: Akkermansia muciniphila 0.971 | Bacteroides caccae 0.95 | Bacteroides clarus 0.959 | Bacteroides dorei 0.991 | Bacteroides stercoris 1.07 | [1] 0.975 | Bacteroides uniformis 0.986 | [2] 0.97 | Clostridium difficile 0.963 | Collinsella aerofaciens 0.999

Cn1cc(-c2ccccc2)c(=O)c(-c2cccc(C(F)(F)F)c2)c1
inactive: Akkermansia muciniphila 0.9 | Bacteroides caccae 0.923 | Bacteroides clarus 0.999 | Bacteroides dorei 1.01 | Bacteroides stercoris 1.06 | [1] 0.967 | Bacteroides uniformis 0.977 | [2] 1.04 | Clostridium difficile 0.994 | Collinsella aerofaciens 0.939

COC(=O)NS(=O)(=O)c1ccc(N)cc1
inactive: Akkermansia muciniphila 1 | Bacteroides caccae 0.901 | Bacteroides clarus 0.995 | Bacteroides dorei 0.916 | Bacteroides stercoris 0.959 | [1] 0.948 | Bacteroides uniformis 0.867 | [2] 1.03 | Clostridium difficile 0.913 | Collinsella aerofaciens 0.876

COCC(=O)N(c1c(C)cccc1C)C(C)C(=O)OC (stereo not given)
inactive: Akkermansia muciniphila 1.11 | Bacteroides caccae 1.03 | Bacteroides clarus 1.02 | Bacteroides dorei 1.03 | Bacteroides stercoris 1.08 | [1] 1.02 | Bacteroides uniformis 1.02 | [2] 1.1 | Clostridium difficile 1.04 | Collinsella aerofaciens 1.02

CNC(=O)Oc1ccc(N(C)C)c(C)c1
inactive: Akkermansia muciniphila 1.05 | Bacteroides caccae 0.855 | Bacteroides clarus 1.01 | Bacteroides dorei 0.983 | Bacteroides stercoris 1.41 | [1] 0.994 | Bacteroides uniformis 1 | [2] 0.979 | Clostridium difficile 0.99 | Collinsella aerofaciens 0.932

O=C(O)C(Cl)Cl
inactive: Akkermansia muciniphila 0.875 | Bacteroides caccae 0.977 | Bacteroides clarus 0.966 | Bacteroides dorei 1.02 | Bacteroides stercoris 0.994 | [1] 0.999 | Bacteroides uniformis 1.01 | [2] 1.01 | Clostridium difficile 1 | Collinsella aerofaciens 0.981

CCOP(=S)(OCC)Oc1nc(Cl)n(C(C)C)n1
inactive: Akkermansia muciniphila 1.04 | Bacteroides caccae 0.932 | Bacteroides clarus 1.02 | Bacteroides dorei 1.01 | Bacteroides stercoris 1.14 | [1] 1.01 | Bacteroides uniformis 0.972 | [2] 0.964 | Clostridium difficile 0.982 | Collinsella aerofaciens 1.02

C=CC1(C)OC(=O)N(c2cc(Cl)cc(Cl)c2)C1=O (stereo not given)
inactive: Akkermansia muciniphila 1.02 | Bacteroides caccae 0.985 | Bacteroides clarus 0.958 | Bacteroides dorei 1 | Bacteroides stercoris 0.994 | [1] 0.989 | Bacteroides uniformis 0.99 | [2] 0.917 | Clostridium difficile 1.02 | Collinsella aerofaciens 0.999
